Drawing on ChEMBL document CHEMBL1961873, “Compounds: GSK PKIS; Assays: Nanosyn kinase panel” (2012), this text covers inhibition for one compound.

Assay [1] has as its target Sphingosine kinase 1 (Homo sapiens) (UniProt Q9NYA1). The conditions noted are these: at 1 µM.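 Further: mean SPHK1 inhibition value reported from the GSK PKIS kinase panel screen.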
Assay [2] concerns the target T1, Sphingosine kinase 2 (Homo sapiens) (UniProt Q9NRA0).
T1 sequence (whole entry): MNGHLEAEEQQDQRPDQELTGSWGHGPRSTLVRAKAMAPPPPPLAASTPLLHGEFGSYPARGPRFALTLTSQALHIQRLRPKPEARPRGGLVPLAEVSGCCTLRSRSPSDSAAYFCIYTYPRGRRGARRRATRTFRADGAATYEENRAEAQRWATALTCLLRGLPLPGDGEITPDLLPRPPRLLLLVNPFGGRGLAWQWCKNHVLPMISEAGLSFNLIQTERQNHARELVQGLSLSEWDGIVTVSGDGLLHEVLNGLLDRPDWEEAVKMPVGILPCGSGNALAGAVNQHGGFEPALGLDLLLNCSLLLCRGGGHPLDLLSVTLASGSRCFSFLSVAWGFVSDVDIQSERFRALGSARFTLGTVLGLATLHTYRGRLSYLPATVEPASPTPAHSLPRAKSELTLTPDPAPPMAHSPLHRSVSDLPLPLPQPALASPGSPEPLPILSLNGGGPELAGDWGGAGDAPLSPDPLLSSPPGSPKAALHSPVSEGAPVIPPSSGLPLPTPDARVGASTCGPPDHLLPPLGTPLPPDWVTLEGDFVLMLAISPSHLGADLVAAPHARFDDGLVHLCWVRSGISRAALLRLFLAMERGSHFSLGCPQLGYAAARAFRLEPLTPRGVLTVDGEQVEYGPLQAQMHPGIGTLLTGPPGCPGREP
The conditions noted are these: at 0.1 µM.

The target in assay [3] is T1, Sphingosine kinase 2 (Homo sapiens). The conditions noted are these: at 1 µM.
The target of assay [4] is Casein kinase II subunit alpha (Homo sapiens) (UniProt P68400). The conditions noted are these: at 0.1 µM.
Chain of Casein kinase II subunit alpha (Homo sapiens) (P68400 whole entry, looked up): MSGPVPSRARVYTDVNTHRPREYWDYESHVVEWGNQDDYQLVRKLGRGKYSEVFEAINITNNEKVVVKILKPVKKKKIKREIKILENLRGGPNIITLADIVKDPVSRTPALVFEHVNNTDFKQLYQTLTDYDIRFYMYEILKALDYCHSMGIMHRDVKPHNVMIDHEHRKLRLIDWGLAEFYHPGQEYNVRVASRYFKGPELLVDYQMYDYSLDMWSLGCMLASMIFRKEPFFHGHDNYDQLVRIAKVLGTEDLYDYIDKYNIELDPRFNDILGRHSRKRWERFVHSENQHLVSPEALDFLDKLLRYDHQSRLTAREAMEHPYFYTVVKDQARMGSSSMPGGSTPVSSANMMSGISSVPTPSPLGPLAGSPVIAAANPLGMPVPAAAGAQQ
The target is the same in assay [5]. The conditions noted are these: at 1 µM.
Assay [6] addresses T2, Inhibitor of nuclear factor kappa-B kinase subunit alpha (Homo sapiens) (UniProt O15111).
T2 sequence (whole entry): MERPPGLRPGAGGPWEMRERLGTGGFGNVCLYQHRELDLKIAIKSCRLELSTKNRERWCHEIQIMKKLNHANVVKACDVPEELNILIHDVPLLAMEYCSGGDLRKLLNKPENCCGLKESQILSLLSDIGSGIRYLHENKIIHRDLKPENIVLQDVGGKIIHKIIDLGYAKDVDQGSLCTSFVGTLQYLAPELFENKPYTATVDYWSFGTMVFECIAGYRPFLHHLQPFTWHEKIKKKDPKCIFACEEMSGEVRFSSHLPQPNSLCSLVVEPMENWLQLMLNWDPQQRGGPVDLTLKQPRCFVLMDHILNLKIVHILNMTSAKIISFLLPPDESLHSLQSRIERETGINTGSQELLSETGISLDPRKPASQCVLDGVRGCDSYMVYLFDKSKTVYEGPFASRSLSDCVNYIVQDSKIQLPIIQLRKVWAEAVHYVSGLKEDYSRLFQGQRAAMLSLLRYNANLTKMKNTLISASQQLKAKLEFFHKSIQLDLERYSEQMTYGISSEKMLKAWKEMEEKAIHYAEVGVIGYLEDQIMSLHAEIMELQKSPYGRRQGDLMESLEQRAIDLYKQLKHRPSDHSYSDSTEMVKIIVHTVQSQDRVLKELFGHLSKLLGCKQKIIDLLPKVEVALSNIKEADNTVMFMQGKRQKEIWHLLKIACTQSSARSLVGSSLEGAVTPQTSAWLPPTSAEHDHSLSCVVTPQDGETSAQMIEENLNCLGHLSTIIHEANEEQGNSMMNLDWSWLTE
The following applies: at 0.1 µM.

The target of assay [7] is T2, Inhibitor of nuclear factor kappa-B kinase subunit alpha (Homo sapiens). The following applies: at 1 µM.
For assay [8], the target named is T3, Inhibitor of nuclear factor kappa-B kinase subunit beta (Homo sapiens) (UniProt O14920).
T3 sequence (whole entry): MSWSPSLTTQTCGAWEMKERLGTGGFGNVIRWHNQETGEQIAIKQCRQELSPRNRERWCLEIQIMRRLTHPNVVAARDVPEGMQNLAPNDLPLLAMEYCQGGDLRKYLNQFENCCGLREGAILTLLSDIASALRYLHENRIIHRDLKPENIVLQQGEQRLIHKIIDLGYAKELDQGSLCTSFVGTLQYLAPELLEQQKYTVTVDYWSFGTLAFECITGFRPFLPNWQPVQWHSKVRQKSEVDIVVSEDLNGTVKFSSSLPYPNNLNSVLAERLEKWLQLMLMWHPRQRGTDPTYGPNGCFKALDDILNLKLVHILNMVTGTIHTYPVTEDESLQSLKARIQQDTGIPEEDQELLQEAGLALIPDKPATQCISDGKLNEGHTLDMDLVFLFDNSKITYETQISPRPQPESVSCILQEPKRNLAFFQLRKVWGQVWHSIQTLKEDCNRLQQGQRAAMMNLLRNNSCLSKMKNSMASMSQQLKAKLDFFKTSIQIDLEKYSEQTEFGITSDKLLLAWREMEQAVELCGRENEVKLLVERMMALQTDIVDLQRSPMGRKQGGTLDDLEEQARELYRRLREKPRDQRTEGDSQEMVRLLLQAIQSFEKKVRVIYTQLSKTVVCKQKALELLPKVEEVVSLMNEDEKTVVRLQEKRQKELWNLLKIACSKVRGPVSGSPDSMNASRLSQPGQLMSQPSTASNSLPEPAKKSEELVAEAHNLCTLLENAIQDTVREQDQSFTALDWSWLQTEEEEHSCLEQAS
The conditions noted are these: at 0.1 µM.

The target in assay [9] is T3, Inhibitor of nuclear factor kappa-B kinase subunit beta (Homo sapiens). The following applies: at 1 µM.
Assay [10] concerns the target T4, Inhibitor of nuclear factor kappa-B kinase subunit epsilon (Homo sapiens) (UniProt Q14164).
T4 sequence (whole entry): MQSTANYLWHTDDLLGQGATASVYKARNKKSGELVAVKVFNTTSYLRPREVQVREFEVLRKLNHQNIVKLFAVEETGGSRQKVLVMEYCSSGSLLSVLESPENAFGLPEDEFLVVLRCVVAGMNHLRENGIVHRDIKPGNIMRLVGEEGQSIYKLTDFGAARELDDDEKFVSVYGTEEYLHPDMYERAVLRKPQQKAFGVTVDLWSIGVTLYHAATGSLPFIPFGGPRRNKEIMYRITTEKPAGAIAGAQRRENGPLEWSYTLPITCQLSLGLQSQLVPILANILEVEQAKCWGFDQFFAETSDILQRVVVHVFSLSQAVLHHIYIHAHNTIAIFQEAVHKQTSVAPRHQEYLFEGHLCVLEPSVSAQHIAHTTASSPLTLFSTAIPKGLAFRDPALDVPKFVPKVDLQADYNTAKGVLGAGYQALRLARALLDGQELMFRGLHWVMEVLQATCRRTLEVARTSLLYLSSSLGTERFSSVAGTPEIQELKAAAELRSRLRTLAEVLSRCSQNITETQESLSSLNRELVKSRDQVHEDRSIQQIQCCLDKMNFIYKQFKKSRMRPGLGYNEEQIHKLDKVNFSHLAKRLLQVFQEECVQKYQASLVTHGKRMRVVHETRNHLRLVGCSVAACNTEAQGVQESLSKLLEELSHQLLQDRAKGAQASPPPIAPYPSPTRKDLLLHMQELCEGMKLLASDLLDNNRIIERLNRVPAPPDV
The following applies: at 0.1 µM.

The target in assay [11] is T4, Inhibitor of nuclear factor kappa-B kinase subunit epsilon (Homo sapiens). The following applies: at 1 µM.
Assay [12] addresses T5, Serine/threonine-protein kinase Nek1 (Homo sapiens) (UniProt Q96PY6).
T5 sequence (whole entry): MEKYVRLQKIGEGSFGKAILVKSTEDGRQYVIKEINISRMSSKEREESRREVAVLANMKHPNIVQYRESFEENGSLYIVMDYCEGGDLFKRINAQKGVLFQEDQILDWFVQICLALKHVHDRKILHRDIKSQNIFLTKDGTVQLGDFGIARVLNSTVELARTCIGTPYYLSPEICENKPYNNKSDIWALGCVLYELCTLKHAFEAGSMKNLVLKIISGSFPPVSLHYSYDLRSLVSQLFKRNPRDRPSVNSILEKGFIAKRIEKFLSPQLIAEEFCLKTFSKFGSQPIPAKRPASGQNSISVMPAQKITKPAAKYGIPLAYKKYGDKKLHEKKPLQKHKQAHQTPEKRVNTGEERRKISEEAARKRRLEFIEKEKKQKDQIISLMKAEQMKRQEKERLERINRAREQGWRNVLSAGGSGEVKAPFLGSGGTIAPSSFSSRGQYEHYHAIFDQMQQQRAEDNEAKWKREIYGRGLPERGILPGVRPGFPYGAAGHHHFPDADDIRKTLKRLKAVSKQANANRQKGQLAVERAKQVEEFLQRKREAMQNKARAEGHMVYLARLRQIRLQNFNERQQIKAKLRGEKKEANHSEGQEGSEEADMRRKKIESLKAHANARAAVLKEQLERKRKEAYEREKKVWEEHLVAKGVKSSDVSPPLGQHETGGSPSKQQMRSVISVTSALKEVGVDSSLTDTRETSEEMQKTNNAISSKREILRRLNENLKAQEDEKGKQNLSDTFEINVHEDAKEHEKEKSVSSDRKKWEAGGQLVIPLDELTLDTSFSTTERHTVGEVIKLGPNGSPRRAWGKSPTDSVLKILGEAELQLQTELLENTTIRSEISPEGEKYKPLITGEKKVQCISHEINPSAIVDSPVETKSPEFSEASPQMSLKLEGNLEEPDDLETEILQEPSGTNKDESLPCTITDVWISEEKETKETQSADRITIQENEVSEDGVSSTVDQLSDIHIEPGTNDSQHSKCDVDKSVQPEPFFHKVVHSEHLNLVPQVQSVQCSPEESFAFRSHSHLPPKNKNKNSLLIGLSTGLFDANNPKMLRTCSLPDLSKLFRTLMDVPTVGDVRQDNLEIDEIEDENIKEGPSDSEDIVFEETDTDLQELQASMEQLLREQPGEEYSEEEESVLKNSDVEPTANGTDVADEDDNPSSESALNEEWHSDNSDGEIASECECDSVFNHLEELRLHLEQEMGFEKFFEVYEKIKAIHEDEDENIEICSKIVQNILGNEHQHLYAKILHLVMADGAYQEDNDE
The conditions noted are these: at 0.1 µM.

In assay [13] the target is T5, Serine/threonine-protein kinase Nek1 (Homo sapiens). The following applies: at 1 µM.
In assay [14] the target is T6, Serine/threonine-protein kinase Nek2 (Homo sapiens) (UniProt P51955).
T6 sequence (whole entry): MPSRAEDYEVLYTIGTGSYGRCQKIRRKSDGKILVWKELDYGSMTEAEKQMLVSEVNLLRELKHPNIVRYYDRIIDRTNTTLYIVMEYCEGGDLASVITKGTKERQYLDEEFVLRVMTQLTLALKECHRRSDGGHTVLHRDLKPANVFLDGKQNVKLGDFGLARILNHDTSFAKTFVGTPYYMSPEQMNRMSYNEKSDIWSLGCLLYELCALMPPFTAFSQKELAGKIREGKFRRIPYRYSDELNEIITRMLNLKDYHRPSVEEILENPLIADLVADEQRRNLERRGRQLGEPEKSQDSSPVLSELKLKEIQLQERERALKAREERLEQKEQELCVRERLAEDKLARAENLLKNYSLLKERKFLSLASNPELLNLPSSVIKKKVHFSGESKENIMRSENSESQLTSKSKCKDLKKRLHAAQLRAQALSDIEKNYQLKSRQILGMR
The following applies: at 0.1 µM.

Assay [15] has as its target T6, Serine/threonine-protein kinase Nek2 (Homo sapiens). The conditions noted are these: at 1 µM.
Assay [16] has as its target Serine/threonine-protein kinase Nek6 (Homo sapiens) (UniProt Q9HC98). The following applies: at 0.1 µM.
Assay [17] shares this target. The conditions noted are these: at 1 µM.
In assay [18] the target is Serine/threonine-protein kinase Nek7 (Homo sapiens) (UniProt Q8TDX7). The following applies: at 0.1 µM.
Chain of Serine/threonine-protein kinase Nek7 (Homo sapiens) (Q8TDX7 whole entry, looked up): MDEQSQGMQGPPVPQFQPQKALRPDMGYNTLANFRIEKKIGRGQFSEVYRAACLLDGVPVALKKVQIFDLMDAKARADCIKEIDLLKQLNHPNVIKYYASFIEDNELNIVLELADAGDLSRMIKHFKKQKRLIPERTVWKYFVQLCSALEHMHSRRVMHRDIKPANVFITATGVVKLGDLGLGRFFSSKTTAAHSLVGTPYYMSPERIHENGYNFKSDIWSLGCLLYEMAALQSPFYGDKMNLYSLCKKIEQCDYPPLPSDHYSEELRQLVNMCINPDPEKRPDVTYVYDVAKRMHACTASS
For assay [19] the target is unchanged. The following applies: at 1 µM.
Assay [20] concerns the target T7, Serine/threonine-protein kinase Nek9 (Homo sapiens) (UniProt Q8TD19).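 Further: reported value is the mean percent inhibition of NEK9.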
T7 sequence (whole entry): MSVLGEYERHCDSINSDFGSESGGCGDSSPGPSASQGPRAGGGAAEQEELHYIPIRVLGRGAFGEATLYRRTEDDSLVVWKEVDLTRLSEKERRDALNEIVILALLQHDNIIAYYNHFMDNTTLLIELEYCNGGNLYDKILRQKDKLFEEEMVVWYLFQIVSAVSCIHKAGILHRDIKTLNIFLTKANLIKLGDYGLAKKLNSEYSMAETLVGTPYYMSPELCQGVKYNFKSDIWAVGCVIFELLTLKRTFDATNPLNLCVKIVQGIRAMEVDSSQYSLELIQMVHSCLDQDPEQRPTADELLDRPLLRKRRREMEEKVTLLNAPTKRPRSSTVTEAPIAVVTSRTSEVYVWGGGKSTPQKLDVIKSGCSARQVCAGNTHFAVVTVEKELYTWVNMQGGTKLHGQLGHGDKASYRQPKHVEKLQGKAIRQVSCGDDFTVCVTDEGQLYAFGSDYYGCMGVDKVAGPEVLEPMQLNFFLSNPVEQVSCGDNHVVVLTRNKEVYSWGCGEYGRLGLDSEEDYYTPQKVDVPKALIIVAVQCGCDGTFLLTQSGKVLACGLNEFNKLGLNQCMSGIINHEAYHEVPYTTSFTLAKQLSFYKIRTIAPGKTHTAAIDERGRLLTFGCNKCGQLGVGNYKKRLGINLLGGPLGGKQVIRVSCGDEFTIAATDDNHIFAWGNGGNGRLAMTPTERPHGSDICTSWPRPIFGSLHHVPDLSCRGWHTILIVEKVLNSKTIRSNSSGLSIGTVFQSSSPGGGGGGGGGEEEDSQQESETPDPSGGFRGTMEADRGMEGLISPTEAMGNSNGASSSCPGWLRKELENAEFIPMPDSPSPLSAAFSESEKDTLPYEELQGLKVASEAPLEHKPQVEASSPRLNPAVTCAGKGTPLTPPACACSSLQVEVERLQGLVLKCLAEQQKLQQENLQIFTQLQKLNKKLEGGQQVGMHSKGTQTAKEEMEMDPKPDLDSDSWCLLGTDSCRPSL
The conditions noted are these: at 0.1 µM.

Chain of Serine/threonine-protein kinase Nek6 (Homo sapiens) (Q9HC98 whole entry): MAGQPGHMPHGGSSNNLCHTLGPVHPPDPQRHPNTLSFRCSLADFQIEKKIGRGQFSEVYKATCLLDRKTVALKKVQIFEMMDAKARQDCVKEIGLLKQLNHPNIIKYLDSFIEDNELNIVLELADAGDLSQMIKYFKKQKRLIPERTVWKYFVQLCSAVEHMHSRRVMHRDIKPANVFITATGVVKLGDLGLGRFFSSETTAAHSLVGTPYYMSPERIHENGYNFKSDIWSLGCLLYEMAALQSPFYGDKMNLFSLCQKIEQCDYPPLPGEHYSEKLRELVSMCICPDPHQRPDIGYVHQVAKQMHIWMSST
Chain of Sphingosine kinase 1 (Homo sapiens) (Q9NYA1 whole entry): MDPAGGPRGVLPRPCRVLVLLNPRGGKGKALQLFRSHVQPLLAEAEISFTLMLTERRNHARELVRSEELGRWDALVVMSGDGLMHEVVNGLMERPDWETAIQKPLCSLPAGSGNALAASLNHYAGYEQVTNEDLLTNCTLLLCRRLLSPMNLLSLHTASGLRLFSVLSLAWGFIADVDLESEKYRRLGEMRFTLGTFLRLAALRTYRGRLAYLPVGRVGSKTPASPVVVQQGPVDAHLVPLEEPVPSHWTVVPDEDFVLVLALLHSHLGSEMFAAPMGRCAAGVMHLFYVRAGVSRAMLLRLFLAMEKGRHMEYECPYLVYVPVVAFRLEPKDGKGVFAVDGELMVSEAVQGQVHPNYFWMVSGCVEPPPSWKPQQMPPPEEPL

As for `O=C(O[C@H]1CN[C@H](C#Cc2cc3ncnc(Nc4ccc(OCc5cccc(F)c5)c(Cl)c4)c3s2)C1)N1CCOCC1`, the inhibition in assay [1] was -2.17%; in [2] it was 0.46%; in assay [3], -2.18%; in [4], 4.85%; in [5], 11.5%; in assay [6], 6.35%. In addition, the inhibition is 6.72% in assay [7]; 8.43% in assay [8]; 11.1% in assay [9]; 8.36% in [10]; 9.71% in [11]; 3.33% in assay [12]. The inhibition is 4.01% in [13]; 6.18% in assay [14]; 8.23% in assay [15]; 1.15% in assay [16]; 2.74% in assay [17]; 4.68% in assay [18]. The inhibition in [19] came out at 3.68%; in assay [20], 5.79%.
